{
  "source": "ChEMBL document CHEMBL2218924",
  "about": "“A broad activity screen in support of a chemogenomic map for kinase signalling research and drug discovery” (Biochem J, 2013)",
  "data": [
    {"molecular_target": "T1, Protein kinase C zeta type (Homo sapiens) (UniProt Q05513)", "T1 sequence (whole entry)": "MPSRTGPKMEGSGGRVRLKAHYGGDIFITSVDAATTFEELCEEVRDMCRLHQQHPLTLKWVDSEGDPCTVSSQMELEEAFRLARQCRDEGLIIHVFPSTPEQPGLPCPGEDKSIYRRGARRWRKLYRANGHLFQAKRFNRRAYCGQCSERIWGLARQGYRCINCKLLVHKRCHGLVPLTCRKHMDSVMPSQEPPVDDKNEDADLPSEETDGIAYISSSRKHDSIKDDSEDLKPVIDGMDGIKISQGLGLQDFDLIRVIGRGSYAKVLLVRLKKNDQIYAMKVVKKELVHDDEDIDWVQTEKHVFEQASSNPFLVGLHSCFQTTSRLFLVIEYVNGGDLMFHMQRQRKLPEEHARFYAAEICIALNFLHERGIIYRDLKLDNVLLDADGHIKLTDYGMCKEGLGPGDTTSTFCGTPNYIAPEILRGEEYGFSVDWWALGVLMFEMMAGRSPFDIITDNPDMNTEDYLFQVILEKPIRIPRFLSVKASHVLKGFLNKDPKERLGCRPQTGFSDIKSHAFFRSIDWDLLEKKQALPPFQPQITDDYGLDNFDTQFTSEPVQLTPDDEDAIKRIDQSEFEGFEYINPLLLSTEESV", "conditions": "at 10 µM", "units": {"residual activity": "%"}, "values": [
      {"smiles": "COc1ccc(CNC(=O)Nc2ncc([N+](=O)[O-])s2)cc1", "residual activity": 105},
      {"smiles": "O=C1Cc2c([nH]c3ccc(Br)cc23)-c2ccccc2N1", "residual activity": 92},
      {"smiles": "COc1cc2c(cc1OC)-c1n[nH]c(Nc3cccc(F)c3)c1C2", "residual activity": 109},
      {"smiles": "NCCNc1ncc(C(N)=O)c(Nc2cccc(C(F)(F)F)c2)n1", "residual activity": 112},
      {"smiles": "COc1cc2ncnc(Nc3cccc(Cl)c3)c2cc1OC", "residual activity": 110},
      {"smiles": "O=S(=O)(NCCNC/C=C/c1ccc(Br)cc1)c1cccc2cnccc12", "residual activity": 78},
      {"smiles": "O=C1NC(=O)C(c2cn(CCCn3ccnc3)c3ccccc23)=C1Nc1ccccc1", "residual activity": 50},
      {"smiles": "O=C1NC(=O)C(c2c[nH]c3ccccc23)=C1c1c[nH]c2ccccc12", "residual activity": 25}
    ]},
    {"molecular_target": "Protein kinase C eta type (Homo sapiens) (UniProt P24723)", "sequence (P24723 whole entry)": "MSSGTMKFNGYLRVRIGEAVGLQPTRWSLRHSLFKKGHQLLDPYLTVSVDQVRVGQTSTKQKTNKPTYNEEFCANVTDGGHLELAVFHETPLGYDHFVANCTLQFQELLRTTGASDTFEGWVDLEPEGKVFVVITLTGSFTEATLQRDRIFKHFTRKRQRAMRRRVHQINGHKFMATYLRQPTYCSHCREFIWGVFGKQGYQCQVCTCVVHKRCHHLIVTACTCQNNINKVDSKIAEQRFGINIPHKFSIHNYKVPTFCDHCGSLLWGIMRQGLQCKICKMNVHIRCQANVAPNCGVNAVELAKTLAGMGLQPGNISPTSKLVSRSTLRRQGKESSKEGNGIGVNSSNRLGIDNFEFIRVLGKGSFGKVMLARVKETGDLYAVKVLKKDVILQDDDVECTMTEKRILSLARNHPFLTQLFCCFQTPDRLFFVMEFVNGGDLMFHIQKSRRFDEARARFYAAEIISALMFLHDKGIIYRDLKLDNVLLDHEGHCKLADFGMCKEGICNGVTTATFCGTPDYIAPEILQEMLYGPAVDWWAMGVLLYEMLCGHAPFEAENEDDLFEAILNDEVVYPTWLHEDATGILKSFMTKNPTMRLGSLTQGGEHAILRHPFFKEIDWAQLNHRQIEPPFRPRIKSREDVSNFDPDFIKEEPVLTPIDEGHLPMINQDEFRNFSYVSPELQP", "conditions": "at 1 µM", "units": {"residual activity": "%"}, "values": [
      {"smiles": "Cn1sc(=O)n(Cc2ccccc2)c1=O", "residual activity": 79},
      {"smiles": "Nc1n[nH]c2nc3ccccc3nc12", "residual activity": 89},
      {"smiles": "O=C1Cc2c([nH]c3ccc(Br)cc23)-c2ccccc2N1", "residual activity": 72},
      {"smiles": "COc1cc2c(cc1OC)-c1n[nH]c(Nc3cccc(F)c3)c1C2", "residual activity": 102},
      {"smiles": "CSc1nc(-c2ccc(F)cc2)c(-c2ccnc(NC(C)c3ccccc3)c2)[nH]1", "note": "(stereo not drawn)", "residual activity": 87},
      {"smiles": "Nc1nccc(-c2c(-c3ccc(F)cc3)ncn2C2CCNCC2)n1", "residual activity": 114},
      {"smiles": "CN([C@@H](Cc1ccc(OS(=O)(=O)c2cccc3cnccc23)cc1)C(=O)N1CCN(c2ccccc2)CC1)S(=O)(=O)c1cccc2cnccc12", "residual activity": 116},
      {"smiles": "COc1cc2ncnc(Nc3cccc(Cl)c3)c2cc1OC", "residual activity": 110},
      {"smiles": "O=S(=O)(c1cccc2cnccc12)N1CCCNCC1", "residual activity": 80},
      {"smiles": "COc1cc2nccc(Oc3ccc(NC(=O)Nc4cc(C)on4)c(Cl)c3)c2cc1OC", "residual activity": 96}
    ]}
  ]
}
